Data published in PubChem BioAssay AID1540 (National Center for Advancing Translational Sciences (NCATS), 2009).
“And” between values parts separate entries of the source, which are not always exact repeats. Equal values may be shown once. Results filed as inconclusive are left out. The source made the active and inactive calls. The call rests on the fitted dose curve; in most records, active means well fitted activation curve with a large enough effect; inconclusive means small, poorly fitted or top-dose-only effect, or effect the other way; inactive means flat fitted curve, though single readings scatter.

The compounds below were run against Pyruvate kinase PKM (Homo sapiens) (UniProt P14618) (assay: Secondary assay for Activators of Human Pyruvate Kinase M2 isoform). Conditions: purified hPK-M2, LDH-coupled NADH fluorescence kinetic; series mostly up to 57.5 µM.
Excerpt: Confirmatory assay NIH Chemical Genomics Center [NCGC] Matthew G. Vander Heiden, M.D., Ph.D. [Harvard Medical School, 77 Avenue Louis Pasteur, Boston, MA 02115] NCGC Assay Overview: Human pyruvate kinase muscle 2 (hPK-M2)enzyme was supplied as a highly purified (>95% pure) preparation from Harvard Medical School and a secondary assay was used to evaluate compounds. This assay couples the formation of pyruvate from hPK-M2 using lactate dehydrogenase (LDH) and NADH. The depletion of NADH is followed in a fluorescent-based kinetic assay that follows the formation of pyruvate to lactate, as catalyzed LDH (described by Hannaert et al., 2002)1 Pyruvate kinase substrates, PEP and ADP, were present in the assay at 0.1 mM and 4 mM respectively. In this kinetic assay initial rates were determined by following the fluorescence of NADH depletion.
NCGC Assay Protocol Summary: Three uL of substrate mix (final concentration, 50 mM Tris-Cl pH 8.0, 200 mM KCl, 15 mM MgCl2, 0.1 mM PEP, 4.0 mM ADP, and 0.2 mM NADH) was dispensed into black-solid 1536 well plates. 23 nL of compounds were delivered by a pin tool and 1 uL of enzyme mix (final concentrations, 10 nM hPK-M2 and 1 uM of LDH) was added. Plates were immediately placed in ViewLux (Perkin Elmer) and NADH fluorescence was determined at 30 second exposure intervals for between 3 and 6 minutes. Data were normalized to the uninhibited and EC100 activation using known activators such as fructose-bis-phosphate.

Sequence of Pyruvate kinase PKM (Homo sapiens) (P14618 whole entry, looked up, canonical isoform): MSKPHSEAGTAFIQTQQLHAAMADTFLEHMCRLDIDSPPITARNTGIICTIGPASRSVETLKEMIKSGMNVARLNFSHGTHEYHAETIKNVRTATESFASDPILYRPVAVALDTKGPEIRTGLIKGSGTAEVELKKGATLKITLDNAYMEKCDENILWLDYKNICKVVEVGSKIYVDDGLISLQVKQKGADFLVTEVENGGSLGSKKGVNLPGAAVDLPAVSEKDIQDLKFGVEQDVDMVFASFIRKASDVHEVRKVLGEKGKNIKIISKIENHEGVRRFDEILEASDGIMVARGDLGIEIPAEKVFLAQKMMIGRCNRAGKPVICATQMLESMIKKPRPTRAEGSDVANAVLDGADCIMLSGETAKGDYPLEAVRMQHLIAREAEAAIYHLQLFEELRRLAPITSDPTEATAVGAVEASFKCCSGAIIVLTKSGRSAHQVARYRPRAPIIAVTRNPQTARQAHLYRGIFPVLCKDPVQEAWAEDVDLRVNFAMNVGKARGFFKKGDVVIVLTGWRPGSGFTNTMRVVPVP

Row | SMILES | Potency
1 | Cn1c2cc(Br)sc2c2cnn(Cc3c(F)cccc3Cl)c(=O)c21 | 794 nM (active)
2 | O=C1CN(S(=O)(=O)c2c(F)cccc2F)CCN1S(=O)(=O)c1ccc2c(c1)OCCO2 | 2510 nM (active)
3 | Cc1ccc(Cn2ncc3c4sc(C)cc4n(C)c3c2=O)c(C)c1 | 1780 nM (active)
4 | O=S(=O)(c1c(F)cccc1F)N1CCN(S(=O)(=O)c2c(F)cccc2F)CC1 | 126 nM (active)
5 | C[C@H]1CN(S(=O)(=O)c2ccc3c(c2)OCCO3)CCN1S(=O)(=O)c1c(F)cccc1F | 5010 nM (active)
6 | O=S(=O)(c1ccc2c(c1)OCCO2)N1CCN(S(=O)(=O)c2ccc(F)cc2F)CC1 | 501 nM (active)
7 | C[C@H]1CN(S(=O)(=O)c2c(F)cccc2F)CCN1S(=O)(=O)c1ccc2c(c1)OCCO2 | 5010 nM (active)
8 | COc1cc(F)c(S(=O)(=O)N2CCN(S(=O)(=O)c3ccc(N)cc3)CC2)c(F)c1 | 183 nM (active)
9 | C[C@@H]1CN(S(=O)(=O)c2ccc3c(c2)OCCO3)CCN1S(=O)(=O)c1c(F)cccc1F | 3550 nM (active)
10 | Cc1cc2c(s1)c1c(C)nn(Cc3ccc(F)cc3)c(=O)c1n2C | 2820 nM (active)
11 | COc1cc(F)c(S(=O)(=O)N2CCN(S(=O)(=O)c3ccco3)CC2)c(F)c1 | 116 nM (active)
12 | Cn1c2cc(Br)sc2c2cnn(Cc3ccc(F)cc3)c(=O)c21 | 794 nM (active)
13 | Cn1c2cc(S(C)=O)sc2c2cnn(Cc3ccccc3F)c(=O)c21 (stereo not given) | 398 nM (active)
14 | Cn1c2cc(C#N)sc2c2cnn(Cc3ccc(F)cc3)c(=O)c21 | 282 nM (active)
15 | Cn1c2cc(B(O)O)sc2c2cnn(Cc3c(F)cccc3Cl)c(=O)c21 | 6310 nM (active)
16 | CSc1cc2c(s1)c1cnn(Cc3ccccc3F)c(=O)c1n2C | 708 nM (active)
17 | COC(=O)c1cc(F)c(S(=O)(=O)N2CCN(S(=O)(=O)c3ccc4c(c3)OCCO4)CC2)cc1F | 355 nM (active)
18 | Cc1cc2c(s1)c1cnn(Cc3ccc(C)c(F)c3F)c(=O)c1n2C | 141 nM (active)
19 | COc1cc(F)c(S(=O)(=O)N2CCN(S(=O)(=O)c3cccc(N)c3)CC2)c(F)c1 | 73 nM (active)
20 | Cn1c2cc(Br)sc2c2cnn(Cc3ccc(F)cc3F)c(=O)c21 | 708 nM (active)

Row | SMILES | Potency
21 | COc1cc(F)c(S(=O)(=O)N2CCN(S(=O)(=O)c3cccs3)CC2)c(F)c1 | 51.7 nM (active)
22 | O=S(=O)(c1ccc2c(c1)OCCO2)N1CCCN(S(=O)(=O)c2c(F)cccc2F)CC1 | 891 nM (active)
23 | Cc1cc2c(s1)c1cnn(Cc3cccc(Cn4ncc5c6sc(C)cc6n(C)c5c4=O)c3F)c(=O)c1n2C | 35500 nM (active)
24 | Cn1c2cc(Br)sc2c2cnn(Cc3c(F)cccc3F)c(=O)c21 | 631 nM (active)
25 | COc1cc(F)c(S(=O)(=O)N2CCCN(S(=O)(=O)c3ccc(N)cc3)CC2)c(F)c1 | 1300 nM (active)
26 | Cc1cc2[nH]c3c(=O)n(Cc4ccccc4F)ncc3c2s1 | 708 nM (active)
27 | O=S(=O)(NCCNS(=O)(=O)c1c(F)cccc1F)c1ccc2c(c1)OCCO2 | inactive
28 | Cc1cc2c(s1)c1cnn(Cc3ccc(C(C)C)cc3)c(=O)c1n2C | 4470 nM (active)
29 | Cn1c2cc(C=O)sc2c2cnn(Cc3ccccc3F)c(=O)c21 | 282 nM (active)
30 | CC(=O)Nc1ccc(S(=O)(=O)N2CCN(S(=O)(=O)c3ccc4c(c3)OCCO4)CC2)cc1 | 919 nM (active)
31 | CN(C)c1cccc(S(=O)(=O)N2CCN(S(=O)(=O)c3ccc4c(c3)OCCO4)CC2)c1 | inactive
32 | COc1cc(F)c(S(=O)(=O)N2CCCN(S(=O)(=O)c3cccc(N)c3)CC2)c(F)c1 | 146 nM (active) and 1.16 µM (active)
33 | O=S(=O)(c1ccc2ccccc2c1)N1CCN(S(=O)(=O)c2c(F)cccc2F)CC1 | 8.91 µM (active) and 158 nM (active)
34 | COc1cc(F)c(S(=O)(=O)N2CCN(S(=O)(=O)c3ccc(NC(C)=O)cc3)CC2)c(F)c1 | 14600 nM (active)
35 | CC(=O)Nc1ccc(S(=O)(=O)N2CCCN(S(=O)(=O)c3ccc4c(c3)OCCO4)CC2)cc1 | 2590 nM (active)
36 | O=S(=O)(c1cccc(F)c1)N1CCN(S(=O)(=O)c2ccc3c(c2)OCCO3)CC1 | 1000 nM (active)
37 | COc1cc2c(s1)c1cnn(Cc3ccccc3F)c(=O)c1n2C | 158 nM (active)
38 | COc1cc(F)c(S(=O)(=O)N2CCN(S(=O)(=O)c3ccc4c(c3)OCCO4)CC2)c(F)c1 | 562 nM (active)
39 | O=S(=O)(c1cccc(O)c1)N1CCN(S(=O)(=O)c2c(F)cccc2F)CC1 | 183 nM (active)
40 | Cc1cc2c(s1)c1cnn(Cc3cc(C(F)(F)F)cc(Cl)c3F)c(=O)c1n2C | 562 nM (active)
